Experimental data reported in PubChem BioAssay AID1240 (Sanford-Burnham Center for Chemical Genomics, 2008).
Among all 50,000 compounds or so, about 800 (1.6%) showed an effect of 50% or more. What follows is part of a selection rich in strong results, with near analogues and random picks from the rest.

target: Bcl-2-like protein 10 (Homo sapiens) (UniProt Q9HD36); test: Phenotype converters, Bcl-B/TR3 peptide binding displacement, primary biochemical FP (AID 1240); details: GST-Bcl-B / FITC-TR3 peptide fluorescence polarization; stronger effect = higher value; compound at 3.75 mg/L;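 also: 0% = Bcl-B with tracer peptide and DMSO and 100% = tracer peptide lacking Bcl-B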
Sequence (Q9HD36 whole entry, looked up): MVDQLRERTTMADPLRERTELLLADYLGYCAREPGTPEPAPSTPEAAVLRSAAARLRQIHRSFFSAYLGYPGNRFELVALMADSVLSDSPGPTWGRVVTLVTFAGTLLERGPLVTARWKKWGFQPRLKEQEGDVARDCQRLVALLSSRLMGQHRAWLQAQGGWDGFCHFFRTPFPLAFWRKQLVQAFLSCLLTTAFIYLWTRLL

Row | SMILES | displacement [%]
1 | Cc1c(NC(=O)CSc2nnc(-c3cccc(F)c3)n2-c2ccccc2)c(=O)n(-c2ccccc2)n1C | 13.4
2 | CCOC(=O)C1=C(C)N=c2s/c(=C\c3ccc(OC)cc3)c(=O)n2C1c1ccc(OC)cc1 (centres undefined) | -5.7
3 | CCc1c(C)nc(N)nc1N1CCCC1 | 13.1
4 | CC(=O)c1cccc(NC(=O)CC2S/C(=N\N=C\c3cccs3)NC2=O)c1 (centres undefined) | -3.9
5 | CCOC(=O)C1=C(C)N=c2s/c(=C\c3cccc([N+](=O)[O-])c3)c(=O)n2C1c1ccc(C)cc1 (centres undefined) | 16.1
6 | COc1ccc(OC)c(/C=C/C(=O)Oc2cc(C)cc(C)c2)c1 | 11.8
7 | CCOc1ccc(C(=O)Nc2cccc3nsnc23)cc1Cl | 30.9
8 | C=CCOc1ccccc1/C=C1\N=C(c2ccc(C)cc2)OC1=O | -2.1
9 | O=C(N/N=C/c1cccs1)C(=O)NC1CCCCC1 | 7.6
10 | CCOc1ccc(-c2cc(C(=O)NN)c3ccccc3n2)cc1 | -18
11 | COc1ccc(-c2cc(C(=O)Nc3ccccc3OC)c3ccccc3n2)cc1 | 14.2
12 | CCC1=NN2C(=N)/C(=C/c3ccc(-c4ccc([N+](=O)[O-])cc4C)o3)C(=O)N=C2S1 | 14
13 | COC(=O)c1sc(NC(=O)c2c(-c3c(Cl)cccc3Cl)noc2C)c(C#N)c1C | 3.1
14 | COc1cc(C=O)ccc1OC(C)c1ccccc1 (centres undefined) | 1.1
15 | COC(=O)c1ccc(C(=O)OC)c(NC(=O)CC(c2ccccc2)c2ccccc2)c1 | 63.5
16 | CC(C)=N/N=C1/NC(=O)C(CC(=O)Nc2ccc(C)cc2C)S1 (centres undefined) | -0.5
17 | COc1ccc(C2Nc3ccccc3C(=O)N2Cc2ccccc2)cc1Cn1nc(C)c(Br)c1C (centres undefined) | 15.4
18 | CC(=O)c1cccc(NC(=O)c2ccc(-c3ccc(Cl)cc3Cl)o2)c1 | -4.6
19 | COC(=O)c1ccc(/C=N/NC(=O)CCc2c(C)n[nH]c2C)cc1 | 4.2
20 | c1ccc(C2=Nc3ccccc3NC(c3ccccc3)C2)cc1 (centres undefined) | -26.7

Row | SMILES | displacement [%]
21 | Cc1ccccc1NC(=O)CCCN1C(=O)/C(=C/c2cccc3c2OCO3)SC1=S | 94.9
22 | CC(C)C1=NN2C(=N)/C(=C/c3ccc(-c4ccc([N+](=O)[O-])cc4)o3)C(=O)N=C2S1 | 111
23 | COc1ccccc1N1C(=O)c2cccc3c(N4CCCC4)ccc(c23)C1=O | 102
24 | Cc1ccc(COc2c(Br)cc(/C=C(\C#N)c3nn(-c4ccccc4)c(N)c3C#N)cc2Br)cc1 | 11.2
25 | CN1CCN(c2ccc3c4c(cccc24)C(=O)N(CCO)C3=O)CC1 | 155
26 | COc1ccccc1N1C(=O)c2cccc3c(N4CCN(C)CC4)ccc(c23)C1=O | 157
27 | O=C(/C=C\Nc1ccc2c(c1)OCO2)c1ccc2c(c1)OCO2 | 104
28 | CCOC(=O)c1ccc(N/C=C/C(=O)c2ccc(Cl)cc2)cc1 | 59.8
29 | COc1ccc(C(=O)Nc2cccc(NC(=O)c3ccc(F)cc3)c2)cc1Br | 2.2
30 | C=C(Br)Cn1c(C)nc2ccccc21 | 14.6
31 | Nc1c(Cc2ccccc2)ccc2c1C(=O)c1ccccc1C2=O | 10.3
32 | Cc1cc(C)c(-c2nn(-c3ccccc3)cc2C=O)c(C)c1 | 10.9
33 | COc1cc(CN=Cc2c(O)n(-c3ccc(F)cc3)c(=O)[nH]c2=O)cc(OC)c1 | 84.7
34 | COc1cc([N+](=O)[O-])ccc1-c1ccc(/C=C2\C(=O)NC(=O)N(c3ccc(C)c(C)c3)C2=O)o1 | 75.5
35 | CC(C)c1ccc(N2C(=O)NC(=O)/C(=C/c3cn(C)c4ccccc34)C2=O)cc1 | 145
36 | O=C(N/N=C/c1ccccc1Cl)c1ccccn1 | -9.6
37 | Cc1ccc(OCC(=O)O/N=C(\N)c2ccncc2)c(C)c1 | 2.5
38 | CCOC(=O)C1=C(C)N=c2s/c(=C\c3cccc([N+](=O)[O-])c3)c(=O)n2C1c1cccc(OC)c1 (centres undefined) | 4.1
39 | CCc1ccc(NC(=O)C(=O)NCc2ccccc2OC)cc1 | 6.8
40 | O=C(Nc1c(C(=O)N2CCN(Cc3ccccc3)CC2)cnn1-c1ccccc1)c1cccc(F)c1 | 3

Row | SMILES | displacement [%]
41 | CCCCOc1ccc2c3c(cccc13)C(=O)c1ccccc1-2 | 176
42 | COc1ccc(Cl)cc1/C=C(/C#N)C(=O)Nc1cccc(Br)c1 | 14.8
43 | O=C(/C=C\Nc1ccc2c(c1)OCO2)c1ccc(F)cc1 | -2.4
44 | O=C(COc1ccc([N+](=O)[O-])cc1)Nc1cc(-c2nc3ccccc3s2)ccc1Cl | 9
45 | CCC1=NN2C(=N)/C(=C/c3ccc(-c4ccc([N+](=O)[O-])cc4Cl)o3)C(=O)N=C2S1 | 15.1
46 | COc1cc(/C=C2\C(=O)NC(=O)N(c3ccc(C)cc3)C2=O)ccc1OCc1ccccc1 | 38.6
47 | COc1ccc(C=C2NC(=S)N(c3ccccc3)C2=O)c(OC)c1 | 3.7
48 | CCOc1ccc(/C=c2\sc3nc4ccccc4n3c2=O)cc1Cl | 19.1
49 | COc1ccccc1CC(=O)Nc1cc(C)ccn1 | 12.9
50 | CCOc1cccc(=O)c2c(C)oc(C)c12 | 16.8
51 | Cc1cc(N2C(=O)NC(=O)/C(=C\c3ccc(N(C)C)o3)C2=O)ccc1Br | 153
52 | COc1ccc(OCC(O)CN(C)S(=O)(=O)O)cc1 (centres undefined) | -6.7
53 | Cc1ccc(OCC(=O)N/N=C\c2ccc(-c3ccc(Cl)cc3)o2)cc1 | 38.4
54 | CCOC(=O)C1=C(O)/C(=C\c2ccccc2[N+](=O)[O-])N=C1C | 15.7
55 | CCc1cc2c(C)cc(=O)oc2cc1OC(C)=O | 10.1
56 | COc1ccccc1C1CC(c2ccc(F)cc2)=NN1c1ccccc1 (centres undefined) | 5.4
57 | CCCOc1ccc(/C=C2N=C(/C=C/c3ccccc3)OC/2=O)cc1OC | 166
58 | COC(=O)C(Cc1ccccc1)NC(=O)CCN1C(=O)c2cccc3cccc(c23)C1=O (centres undefined) | 15
59 | Cc1cc(C=C2C(=O)c3ccccc3C2=O)c(C)n1-c1ccc(N2CCOCC2)cc1 | 0.7
